From PubChem BioAssay AID463173 (ICCB-Longwood Screening Facility, Harvard Medical School, 2010)
Hit rate of the full screen: of about 52,000 compounds, about 1,700 (3.3%) were called active. The sample holds actives, similar compounds and a random draw of the others, so the mix is not that of the screen. Values without a mark were called inactive. Rule as the data show it: active = survival mostly below about 52% (no sharp cut-off); inactive = mostly above about 56%.

What follows are compounds tested on Wild type (assay: growth inhibition of S. aureus wild type versus tarO mutant, primary screen, teichoic acid synthesis inhibitors, RN4220, OD600 (AID 463173)). Details: S. aureus RN4220 wild type/DeltatarO growth, OD600, 18 h, hits give low values, screened at 18.75 µg/mL (by protocol).
`Cc1oc(-c2ccc(C(=O)Nc3cccc(C(F)(F)F)c3)cc2)nc1CSc1ccccc1` was tested, and the survival was 57%.
`Nc1nonc1-c1nc2ccccc2n1Cc1ccc(Br)cc1` showed a survival of 93%.
`CS(=O)(=O)N1CCN(C(=O)c2ccccc2)CC1` showed a survival of 110%.
Compound `COCCNc1ccc2cc(S(=O)(=O)N3CCCCC3)ccc2n1` has a survival of 56%.
Work on `CCOC(=O)c1cc2sccc2n1CC(=O)NC(C)C` yielded a survival of 100%.
With `Cc1cc(C)c(Cn2c(C(O)c3ccccc3)nc3ccccc32)c(C)c1` (configuration not stated) the survival was 11% (active).
Work on `Cc1nc2nc(SCC(=O)NCc3ccccc3)nn2c(C)c1Cc1ccccc1Cl` yielded a survival of 128%.
`Cc1nc2c(-c3ccc(F)cc3)c(C)nn2c(C)c1CCC(=O)N1CCN(c2ccccc2)CC1` showed a survival of 75%.
For `O=C(Nc1nnc(S(=O)(=O)N2CCc3ccccc32)s1)c1ccccc1`, the survival was 19%.
`Cc1c(Cl)cccc1-n1ncc(C(=O)NC2CCCCC2)c1C1CCN(C(=O)OC(C)(C)C)CC1` showed a survival of 75%.
For `CCSc1nsc(NC(=O)Nc2cccc(OC)c2)n1`, the survival was 95%.
With `COc1ccc(OC)c(NC(=O)CSC2=Nc3ccccc3C3=NC(CCC(=O)NCCc4ccccc4)C(=O)N23)c1` (configuration not stated) the survival was 73%.
With `CC(=O)N1c2c(cc(Br)cc2S(=O)(=O)N2CCN(c3ccccc3)CC2)CC1C` (configuration not stated) the survival was 98%.
Work on `COc1cccc(Nc2cc(-c3ccccc3)nc(C)n2)c1` yielded a survival of 49%.
With `CCOc1ccc(-c2cc(NC(=O)Nc3ccccc3Cl)c(C(=O)OC)s2)cc1` the survival was 50%.
Work on `COc1cc(N(C(=O)c2ccco2)C(C(=O)NC2CCCC2)c2ccc(C)cc2)ccc1-n1cnnn1` (configuration not stated) yielded a survival of 105%.
`CCC(=O)N1CCc2cc(S(=O)(=O)NC(C(=O)NCc3ccccc3Cl)C(C)C)ccc21` (configuration not stated) showed a survival of 84%.
In the case of `COc1ccc(OC)c2sc(N3CCN(C(=O)C4CC4)CC3)nc12`, the survival is reported as -6% (active).
For `COc1ccc(C)cc1NC(=O)Cn1c(=O)cc(C)c2c(C)nn(C)c21`, the survival was 68%.
In the case of `CCc1cnc2c(c1SCCC(C)C)c(=O)n(C)c(=O)n2C`, the survival is reported as 79%.
With `O=C(N/N=C1/SCC(=O)N1Cc1ccco1)c1ccccc1F` the survival was 97%.
For `Cc1cccc(-c2nc(CCNC(=O)Cc3ccccc3)cs2)c1`, the survival was -1% (active).
With `CCN(CC)CCN(C(=O)c1ccc(C(=O)OC)cc1)c1nc2ccc(Cl)cc2s1` the survival was -6% (active).
With `Cc1ccc(Cl)cc1N1CCN(CCNC(=O)Nc2ccccc2Cl)CC1` the survival was 98%.
`O=c1c(S(=O)(=O)c2ccccc2)cn(Cc2ccc(F)cc2)c2cc(N3CCCCC3)c(F)cc12` gave a survival of 74%.
`CCCCNc1nc(Oc2ccc(=O)n(C)n2)nc(N(C)C)n1` gave a survival of 83%.
With `Brc1cccc(-c2nnn3c2nc(N2CCCCC2)c2ccccc23)c1` the survival was 76%.
For `COc1ccc(-c2nc(CSCC(=O)N3CCN(c4cc(Cl)ccc4C)CC3)c(C)o2)cc1`, the survival was -1% (active).
With `COc1ccc(-n2c(-c3ccc(F)cc3)cn3c4c(=O)n(C)c(=O)n(C)c4nc23)cc1` the survival was 63%.
In the case of `CCOc1ccc(CNC(=O)CCn2c(=O)c3cccn3c3cccnc32)cc1`, the survival is reported as 93%.
For `Cc1cccc(NC(=O)c2c(Br)sc3c2CCCC3)c1`, the survival was 0% (active).
`O=C(Cn1nc(Cc2cccnc2)c2ccccc2c1=O)N1CCN(c2ccc(F)cc2)CC1` gave a survival of 89%.
`Cc1ccc(C)c(NC(=O)C(Cc2ccccc2)n2cccc2)c1` (configuration not stated) gave a survival of 134%.
For `CCC(Sc1ncnc2sc3c(c12)CCCC3)C(=O)OC(C)C` (configuration not stated), the survival was -2% (active).
`COc1ccccc1C(=O)Nc1c(C(=O)N2CCN(c3ccccc3F)CC2)oc2ccccc12` was tested, and the survival was 101%.
In the case of `CCN1CCN(c2c(S(=O)(=O)c3ccccc3)cnc3ccc(Cl)cc23)CC1`, the survival is reported as 119%.
For `Cc1ccc(C2Nc3ccccc3-n3c(-c4ccccc4)c4c(=O)n(C)c(=O)n(C)c4c32)o1` (configuration not stated), the survival was 74%.
`CC(=O)Nc1ccc2nc(SCCOc3ccccc3Cl)sc2c1` was tested, and the survival was 9% (active).
`COc1ccc(C2c3c(n(C)c4ccccc34)C(=O)N2CC(=O)Nc2ccccc2Cl)cc1` (configuration not stated) gave a survival of 135%.
`CCOc1ccccc1Nc1ncnc2c1cnn2-c1ccc(C)cc1` showed a survival of 76%.
In the case of `Cc1ccnc(NC(=O)c2c(C)oc3ncn(CC(C)C)c(=O)c23)c1`, the survival is reported as 69%.
For `CCCN1CCN(CCCNC(=O)c2ccc3c(c2)sc2nc(-c4ccc(C)cc4)cn23)CC1`, the survival was 20%.
With `CCc1ccccc1NC(=O)Cn1nnc(C(=O)NCc2cccs2)c1N` the survival was 96%.
`COc1cccc(C2C=C(c3ccc(C)c(C)c3)Nc3nnnn32)c1OC` (configuration not stated) gave a survival of 71%.
`CCCCOc1ccc(Cn2c(=O)oc3ccc(C)cc32)cc1` was tested, and the survival was 58%.
`C=CCc1ccccc1OCCn1c(C2CC(=O)N(Cc3ccc(F)cc3)C2)nc2ccccc21` (configuration not stated) was tested, and the survival was -16% (active).
In the case of `Cc1ccc(CNC(=O)CCSCc2ccccc2F)cc1`, the survival is reported as 74%.
With `CC(C)(C)C(=O)NCCc1nc2ccccc2n1CCCCOc1ccccc1` the survival was 79%.
With `O=C(Cn1cnc2nc3c(cc2c1=O)CCCC3)Nc1ccc(F)cc1Cl` the survival was 72%.
With `Cc1cccc(OCC(=O)Nc2ccc(C(=O)OCc3cc(=O)n4nc(C5CC5)sc4n3)cc2)c1` the survival was -4% (active).
Compound `Cc1ccc(S(=O)(=O)NCC(Nc2cccc(Cl)c2)c2ccccc2)cc1` (configuration not stated) has a survival of 68%.
For `COc1ccc(NC(=O)Cn2cc(S(=O)(=O)N3CCN(c4ccccc4F)CC3)c3ccccc3c2=O)cc1Cl`, the survival was 100%.
For `COc1ccc(/C=C/c2noc(-c3ccccc3O)n2)cc1OC`, the survival was 136%.
Work on `COc1ccc(-c2noc(COc3cc(C)c(Br)c(C)c3)n2)cc1OC` yielded a survival of 80%.
`CCOC(=O)CC(NC(=O)Cn1nnc(-c2ccc(C(F)(F)F)cc2)n1)c1ccc(C)cc1` (configuration not stated) was tested, and the survival was 87%.
Work on `COc1cccc2sc(N3CCN(C(=O)CCS(=O)(=O)c4ccc(F)cc4)CC3)nc12` yielded a survival of 87%.
`COC(=O)c1ccc(Cn2c(SCC(=O)N(C)c3ccccc3)nc3ccccc32)cc1` was tested, and the survival was 75%.
`O=C(NCc1ccccc1Cl)c1cc2c(s1)-c1ccccc1SC2` showed a survival of 74%.
`CCCCSc1nc(-c2cccc(OC)c2)nc2c1Cc1c(CO)cnc(C)c1O2` was tested, and the survival was 86%.
For `Cn1c(=O)n(-c2ccc(F)c(Cl)c2)c(=O)c2sc3ccccc3c21`, the survival was 96%.
Compound `CCCCn1cc(S(=O)(=O)c2ccc(Cl)cc2)c(=O)c2cc(F)c(N3CCCCC3)cc21` has a survival of 105%.
`Cc1csc2nc(-c3cccc(NC(=O)C(C)C)c3)cn12` showed a survival of 80%.
In the case of `CCC/C(O)=C1\C(=O)CC(C)(C)CC1=Nc1ccncc1`, the survival is reported as 115%.
`CCOC(=O)CN(Cc1ccccc1)C(C(=O)NC1CCCCC1)c1ccccc1` (configuration not stated) was tested, and the survival was -2% (active).
`CCc1c(C)nc2nc(-c3ccccc3)nn2c1NCc1ccc(C)cc1` was tested, and the survival was -1% (active).
With `Oc1ccc(Nc2nc(-c3ccc(Cl)cc3)nc3ccccc23)cc1` the survival was 3% (active).
Work on `CC1CCN(c2ccc(-c3nc(-c4ccccc4)no3)cc2[N+](=O)[O-])CC1` yielded a survival of 112%.
`CCOc1cccc2sc(NC(=O)c3ccc(S(=O)(=O)N4CCCCC4C)cc3)nc12` (configuration not stated) was tested, and the survival was 10% (active).
Compound `COc1ccc(CNC(=O)Cn2nc3c(cc2=O)CCCC3)cc1` has a survival of 64%.
`O=S(=O)(NCc1nc2cccnc2n1Cc1ccccc1Cl)c1ccc2c(c1)CCCC2` showed a survival of 73%.
Work on `COc1ccc(OCC(=O)Nc2cc(-c3nc4ccccc4o3)ccc2Cl)cc1` yielded a survival of 104%.
With `O=C(C1CCN(c2nc3ccccc3[nH]2)CC1)N1CCN(c2cccc(Cl)c2)CC1` the survival was 0% (active).
For `Cc1ccc(OCCCCn2cnc3ccccc32)cc1`, the survival was 29% (active).
In the case of `Cc1cc(C)cc(-n2c(SCC(=O)N3CCC(C)CC3)nc3c([nH]c4ccccc43)c2=O)c1`, the survival is reported as -1% (active).
`Cc1ccc(CNC(=O)CN2C(=O)COc3ccc(S(=O)(=O)Nc4ccccc4)cc32)cc1` was tested, and the survival was -6% (active).
In the case of `FC(F)(F)c1cccc(-c2nnn3c2nc(NC2CCCCC2)c2ccccc23)c1`, the survival is reported as 28%.
`Cc1cc(C)c(S(=O)(=O)Nc2ccc3oc4c(c3c2)CCCC4)cc1C` showed a survival of 72%.
`COc1ccc2sc(N(Cc3cccnc3)C(=O)c3cccs3)nc2c1` was tested, and the survival was 64%.
`Cc1ccc(OCCCCn2nnc3sc4c(c3c2=O)CCC(C)C4)cc1` (configuration not stated) showed a survival of 94%.
Compound `Cc1cc(C)cc(OCCn2c(C3CC(=O)N(c4ccccc4Cl)C3)nc3ccccc32)c1` (configuration not stated) has a survival of 97%.
`Cc1ccc(CNS(=O)(=O)c2cc(Br)cc3c2N(C(=O)C2CC2)CC3)cc1` showed a survival of 66%.
`Cc1oc(-c2ccccc2F)nc1CSCC(=O)N1CCN(c2ccccc2)CC1` was tested, and the survival was 62%.
`CC(=O)NCCNc1nc2c(S(=O)(=O)c3ccc(C)c(C)c3)nnn2c2ccc(Cl)cc12` was tested, and the survival was 80%.
`Cc1ccc(NC(=O)Cn2c(=O)ccc3cc(S(=O)(=O)N4CCC(C)CC4)ccc32)cc1Cl` showed a survival of 88%.
`Cc1ccc(NC(=O)c2c(C)nn(-c3ccccc3)c2-n2cccc2)c(Cl)c1` gave a survival of 78%.
Work on `O=C(CCC1N=C2c3ccccc3N=C(SCc3ccccc3Cl)N2C1=O)N1CCN(c2ccccc2)CC1` (configuration not stated) yielded a survival of 65%.
Work on `O=C(CN1C(=O)COc2ccc(S(=O)(=O)N3CCCCCC3)cc21)NCCc1ccccc1` yielded a survival of 92%.
With `CCn1ccc2cc(S(=O)(=O)N3CCC(C(=O)NCc4ccc(OC)cc4)CC3)ccc21` the survival was -3% (active).
With `Cc1ccc(C)c(C(=O)CSc2nc(-c3ccccc3)nc3c2CCCC3)c1` the survival was 6% (active).
`COc1ccc(OCCn2c(C(C)Oc3ccccc3)nc3ccccc32)cc1` (configuration not stated) was tested, and the survival was 72%.
Work on `COc1cc(C(=O)Nc2c(C(=O)Nc3ccccc3F)oc3ccccc23)cc(OC)c1OC` yielded a survival of 68%.
For `CCOC(=O)c1c(NC(=O)CCCOc2ccc(Cl)cc2)sc2c1CCC2`, the survival was 20%.
